According to PubChem BioAssay AID1220 (Sanford-Burnham Center for Chemical Genomics, 2008):
Screen size: about 190,000 compounds; about 1,300 (0.68%) were called active. The sample holds actives, similar compounds and a random draw of the others, so the mix is not that of the screen. Values without a mark were called inactive. Cut-off read from the data, not from the text of the source: active = inhibition above about 50%; inactive = the rest.

target: Mannose-6-phosphate isomerase (Homo sapiens) (UniProt P34949); experiment: human PMI inhibitors, high substrate, primary screen, biochemical, fluorescence intensity, high mannose 6-phosphate (AID 1220); details: recombinant PMI enzyme, coupled fluorescence intensity; at 20 µM; hits give high values
Sequence (P34949 whole entry, looked up): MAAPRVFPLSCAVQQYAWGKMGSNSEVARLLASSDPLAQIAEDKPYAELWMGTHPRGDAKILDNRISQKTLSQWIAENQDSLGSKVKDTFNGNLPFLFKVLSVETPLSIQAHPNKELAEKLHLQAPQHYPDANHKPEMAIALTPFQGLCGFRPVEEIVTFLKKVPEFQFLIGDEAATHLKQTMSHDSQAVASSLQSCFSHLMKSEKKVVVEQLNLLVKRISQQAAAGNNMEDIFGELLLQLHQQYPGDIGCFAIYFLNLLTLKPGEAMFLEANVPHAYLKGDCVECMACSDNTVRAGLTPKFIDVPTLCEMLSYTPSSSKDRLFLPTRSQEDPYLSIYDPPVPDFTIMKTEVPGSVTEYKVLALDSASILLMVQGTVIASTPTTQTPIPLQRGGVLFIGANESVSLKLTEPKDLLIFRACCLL

Row | Compound | inhibition
1 | CCCCn1c(NC(=O)c2ccc(Br)o2)c(S(=O)(=O)c2ccccc2)c2nc3ccccc3nc21 | 5.9%
2 | CC1(C)CC(=O)c2cnc3c(C#N)cnn3c2C1 | 6.6%
3 | O=C(NC1CCCc2ccccc21)c1ccc(CNc2c(N3CCOCC3)c(=O)c2=O)cc1 (stereo unspecified) | -6.9%
4 | Cc1cc(O)ccc1N/C=C1\CCCC1=O | 54.1% (active)
5 | COC(=O)c1ccccc1NC(=O)N1CCN(C(=O)c2ccco2)CC1 | 13.1%
6 | Oc1ccc(CN2CCN(c3ccccc3)CC2)c2cccnc12 | 50.5% (active)
7 | CCn1cc(C(=O)O)c(=O)c2cnc(N3CCNCC3)nc21 | 14.5%
8 | CCN=c1scc(-c2cccs2)n1/N=C/c1cc(OC)ccc1O | -21.1%
9 | Cc1cccc(C)c1NS(=O)(=O)c1ccc2c(c1)C(=O)c1ccccc1C2=O | 21%
10 | CCCC(=O)NC(c1cccs1)c1cc([N+](=O)[O-])c2cccnc2c1O (stereo unspecified) | 55.7% (active)
11 | CC(=O)Nc1ccc(C2(O)COc3ccccc3O2)cc1 (stereo unspecified) | -2%
12 | COc1ccc([N+](=O)[O-])cc1NC(=O)Nc1cccc(Cl)c1 | -1.5%
13 | Nc1c(C(=O)Nc2ccccc2F)sc2nc(-c3ccco3)ccc12 | 59.6% (active)
14 | NC(=S)Nc1cccc2cc3ccccc3cc12 | -9%
15 | CC(/C=C1\SC(=S)N(NC(=O)c2ccc(O)cc2)C1=O)=C\c1ccccc1 | 23.4%
16 | Cc1ccccc1NC(=O)CC(O)(C(F)(F)F)C(F)(F)F | -6%
17 | CC(=O)c1c(C)[nH]c(C(=O)NCCc2ccccc2)c1C | 2.6%
18 | O=C(CCc1ccc(S(=O)(=O)N2CCOCC2)cc1)N/N=C/c1cccc(O)c1 | -6.2%
19 | NC(=O)C1CCN(C(=O)c2cc3n(n2)C(C(F)(F)F)CC(c2ccco2)N3)CC1 (stereo unspecified) | 0.3%
20 | COc1cc(CNn2cn[nH]c2=S)cc(Br)c1OCc1ccccc1F | 0.2%
21 | CC(=O)c1cc2c(O)c(O)ccc2o1 | 71% (active)
22 | C=CCn1c(N)c(C(=O)NCC2CCCO2)c2nc3ccccc3nc21 (stereo unspecified) | 57% (active)
23 | O=C(O)/C=C/C(=O)Nc1ccc2nccnc2c1 | 56.2% (active)
24 | Cc1cc(Nc2ccccc2)nc(N2CCOCC2)n1 | -4.3%
25 | Cc1ccc(S(=O)(=O)N2CCN(Cc3nc4ccccc4[nH]3)CC2)cc1C | -2.8%
26 | O=c1c2c(-c3ccc([N+](=O)[O-])cc3)csc2nc2n1CCC2 | 28.9%

Row | Compound | inhibition
27 | Cc1cc2nc(CS(=O)(=O)c3ccccc3)cc(=O)n2[nH]1 | 0.1%
28 | Cc1ccc(-c2cn3c(n2)SCC3)cc1 | 1%
29 | O=C(Cc1c(O)c2ccccc2[nH]c1=O)NC1CCCCCC1 | 5.7%
30 | CCn1c(Cc2ccccc2)nnc1SCC(=O)NC(C)(C)C | 52.9% (active)
31 | NNc1ccc2c(C(F)(F)F)cc(C(F)(F)F)nc2n1 | -7.7%
32 | COc1ccc(/C=N\NC(=O)c2cccc(Br)c2)c(OC)c1 | 3%
33 | CCc1nc2ccc(C(=O)Nc3ccc(NC(C)=O)cc3)cc2nc1CC | 7.1%
34 | O=[N+]([O-])c1ccc(N=Cc2ccc(Br)c([N+](=O)[O-])c2)cc1 | 7.8%
35 | CN(C)c1ccc(C(=S)N2CCN(C(=S)Nc3ccc(Cl)cc3)CC2)cc1 | -7.1%
36 | Cc1ccc(Cn2c(=O)sc3ccccc3c2=O)cc1 | 8%
37 | CCCCOC(=O)c1ccc(S(N)(=O)=O)o1 | -1.2%
38 | Cc1nnc(Sc2nc3c(c(=O)n(C)c(=O)n3C)n2Cc2ccc(Cl)cc2)s1 | 7.9%
39 | O=C(CCNC(=O)Cn1ccc2ccccc2c1=O)NCCCN1CCOCC1 | 10.9%
40 | CCCCNC(=O)N(C)c1nc2ccccc2s1 | -3.1%
41 | O=C(CSc1ncccc1C(=O)O)c1ccccc1 | -60.9%
42 | Cc1ccc(C2C(C#N)=C(N)N(c3cccnc3)C3=C2C(=O)CCC3)s1 (stereo unspecified) | 56.7% (active)
43 | COc1cc(C2Nc3ccc4ncccc4c3C3=C2C(=O)CCC3)ccc1O (stereo unspecified) | 46.7%
44 | Cc1ccc(C2C(C#N)=C(N)N(N(C)C)C3=C2C(=O)CCC3)cc1 (stereo unspecified) | 57.8% (active)
45 | COc1ccc(NC(=O)CSc2nc(N)c3cc4c(nc3n2)CCCC4)c(OC)c1 | -6.7%
46 | CCOC(=O)C1(C)C=C(Nc2ccc(OC)cc2)C(=O)N1c1ccc(OC)cc1 (stereo unspecified) | 18%
47 | COc1ccc(NC(=S)Nc2ccc(OC(F)F)cc2)cn1 | 58.2% (active)
48 | COc1ccc(S(=O)(=O)NC(CC(=O)NCC2CCCO2)c2ccco2)cc1 (stereo unspecified) | 8%
49 | COc1cc(/C=N/Nc2nc(N3CCCC3)nc(N3CCCC3)n2)ccc1O | 5.1%
50 | CCCS(=O)(=O)c1c(S(=O)(=O)CCC)c2ccc(C(N)=O)cn2c1C(=O)c1ccc(OC)cc1 | 14%
51 | Cc1ccc(S(=O)(=O)Nc2nc3ccc(S(=O)(=O)N4CCCC4)cc3s2)cc1 | -22.6%
52 | O=C(OCC(=O)N1CCN(C(=O)c2ccco2)CC1)c1cc(-c2cccc(Br)c2)nc2ccccc12 | 9.6%

Row | Compound | inhibition
53 | COc1ccc(NC(=O)/C(N=Nc2cc(S(=O)(=O)Nc3ccc(OC)cc3)ccc2OC)=C(\C)O)cc1 | -1%
54 | Cc1ccc(-c2nc(C)sc2CC(=O)OCC(=O)Nc2cccc([N+](=O)[O-])c2)cc1 | -5.6%
55 | C=CCSc1nnc(-c2ccc([N+](=O)[O-])cc2)o1 | -2.9%
56 | OCCN1CCN(c2ncnc3nc[nH]c23)CC1 | 10.7%
57 | COC(=O)CCc1c(C)c(C(=O)c2ccc(F)cc2)c2ccccn12 | 6.2%
58 | C=CCn1c(SCC(=O)c2ccc(NS(=O)(=O)c3ccccc3)cc2)nnc1-c1cccs1 | -16%
59 | CCOc1ccc(NC2=C(OC)C(=O)c3ccccc3C2=O)cc1 | 25.9%
60 | CCN(CC)CCCNC(=O)CSc1c2c(nc3cc(Cl)ccc13)CCCC2 | -5.8%
61 | C[C@@H]1O[C@@H](OC[C@H]2O[C@@H](Oc3c(-c4ccc(O)c(O)c4)oc4cc(O)cc(O)c4c3=O)[C@H](O)[C@@H](O)[C@@H]2O)[C@H](O)[C@H](O)[C@H]1O | 18.4%
62 | CS(=O)(=O)N(CC(=O)N1CCOCC1)c1ccc2c(c1)OCO2 | 1.8%
63 | CC(Cl)c1cc(-c2ncc(C(F)(F)F)cc2Cl)no1 (stereo unspecified) | -4.3%
64 | O=C(c1ccc(N2CCOCC2)cc1[N+](=O)[O-])N1CCOCC1 | 7.3%
65 | CCN1CCN(C(=O)C(C)Nc2ccc(OC)cc2OC)CC1 (stereo unspecified) | 58.6% (active)
66 | CCOc1ccc(/C=C/[N+](=O)[O-])c2ccccc12 | 55.6% (active)
67 | CCNc1nc(Cl)nc(NCCOc2ccc(C)cc2)n1 | 0.4%
68 | Cc1ccccc1C(=O)Nc1ccc2c(C#N)c3nc4ccccc4nc3n2c1 | 6.1%
69 | O=C1CN(C(=O)c2cccs2)c2ccccc2N1 | 3.1%
70 | O=C(NC(Cc1c[nH]c2ccccc12)C(=O)NCCCN1CCOCC1)c1cccs1 (stereo unspecified) | 11.4%
71 | CC(C)CN(C(=O)CSc1nnc(-c2ccco2)o1)c1c(N)n(Cc2ccccc2)c(=O)[nH]c1=O | -2.6%
72 | O=C(CCN1C(=O)COc2ccccc21)NCCC1=CCCCC1 | 19.9%
73 | CCc1ccccc1NC(=O)Nc1ccc(F)cc1F | -2.1%
74 | CCOC(=O)c1c2ccc(OCC(=O)N/N=C/c3ccc(Cl)cc3)cc2n2ccccc12 | 48.6%
75 | CCCSc1cc(NCCOC(=O)CCC)c([N+](=O)[O-])c2nonc12 | 50.7% (active)
76 | COc1ccc(C2C3=C(Nc4ncnn42)c2ccccc2CC3)cc1OC (stereo unspecified) | 38.6%
77 | COc1cc(CN2CCC(C(=O)NC3CCCC3)CC2)ccc1O | 3.5%
78 | O=C(O)c1cc(S(=O)(=O)N2CCOCC2)ccc1N1CCOCC1 | -9.3%

Row | Compound | inhibition
79 | Cc1ccc(OCC(=O)N/N=C\c2cn(Cc3ccccc3)c3ccccc23)cc1C | 2.4%
80 | CC(C)CN1C(=O)c2ccc(NC(=O)c3ccco3)cc2C1=O | 6.2%
81 | Cc1oc2c(c1C(=O)O)C(=O)c1ccccc1C2=O | -9.6%
82 | COc1ccc(Cn2nnc3c(=O)[nH]c(C4CCCN(C(=O)c5ccccc5)C4)nc32)cc1 (stereo unspecified) | -5.4%
83 | Cc1sc2nc(CN3CCOCC3)nc(NCCc3ccccc3)c2c1C | 2%
84 | CCN(CC)C1=CC2=CC(=C(C#N)C#N)CCC2CC1 (stereo unspecified) | 50.6% (active)
85 | CC(=O)c1ccc(N2CCN(C(=O)c3ccc(Br)cc3)CC2)c(F)c1 | 55.1% (active)
86 | Oc1ccc(Cn2ccnc2)c2cccnc12 | 7.4%
87 | O=C(COC(=O)Cc1ccccc1[N+](=O)[O-])NCc1ccccc1Cl | -4%
88 | Cc1cc(C)c2c3c(sc2n1)C(c1cccc(F)c1)C(C#N)=C(N)O3 (stereo unspecified) | -7%
89 | Clc1ccc(C2NCCc3sccc32)cc1 (stereo unspecified) | 10.9%
90 | Cc1ccc2[nH]c(=O)c(CN(Cc3ccccc3Cl)C(=O)N3CCOCC3)cc2c1 | 8.8%
91 | COc1c2ccoc2c(OC[C@@H](O)C(C)(C)OC)c2oc(=O)ccc12 | 9.3%
92 | CC(/C=C/c1ccccc1)=N\Nc1ccccc1[N+](=O)[O-] | 0.8%
93 | Oc1cccc(/C=N/Nc2cccc3cccnc23)c1 | 20.3%
94 | CCOc1ccc(-c2nc(C#N)c(NCC(C)C)o2)cc1 | -0.5%
95 | COc1ccccc1OCC(=O)Nn1c(=S)[nH]c2ncccc2c1=O | -3.7%
96 | CCN1C(=O)/C(=C/C=C2/Sc3ccc4ccccc4c3N2CCO)SC1=S | -5.4%
97 | CCOC(=O)c1cc2c(C)n(-c3ccc(N(C)C)cc3)c(C)c2cc(C(=O)OCC)c1=O | 37.3%
98 | CCn1c(Cc2ccccc2)nnc1SCC(=O)c1cccc([N+](=O)[O-])c1 | 5.6%
99 | Cc1ccc(C2NC(=O)NC3=C2CCc2ccccc23)cc1 (stereo unspecified) | 40.5%
100 | Cc1ccc2nc(NC(=O)c3ccc(-c4nc5ccccc5s4)s3)sc2c1 | -17.4%
101 | O=C(Oc1ccc2ccc(O)cc2c1)C1CCCCC1 | 55% (active)
